# Screening data (PubChem)
# TexasRed fluor: Total Fluorescence Counterscreen for Inhibitors of the Interaction of Thyroid Hormone Receptor and Steroid Receptor Coregulator 2 | TRb/SRC2 Texas Red total fluorescence interference | Potency, µM (highest dose often 106 µM), without a hit: at the top dose fluorescence change, negative = quenching | actives 0.29% (n = 280,000) | AID 1479, 2009; active means well fitted curve in either direction with a large enough effect; inconclusive means small, poorly fitted or top-dose-only effect
#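 Flags fluorescent or light-absorbing compounds by total fluorescence, S + 2P, at 555 nm excitation and 632 nm emission. Mixture: 20 nM Texas Red SRC2 peptide, 0.6 uM human TRb LBD, 1 uM T3, 5% DMSO; compound exposure 5 h at ambient temperature.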
# Tau fluor counter: Counterscreen qHTS for Inhibitors of Tau Fibril Formation, Fluorescence Polarization | tau K18 P301L Alexa594 fluorescence, heparin fibrillization | Potency, µM (doses to about 57.7 µM), for the others: top-dose activity change, negative = decrease | actives 0.93% (n = 280,000) | AID 1463, 2008; further: nearly all actives have a fitted effect of over 55% in size
#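 Human tau K18 P301L (15 uM unlabeled, 0.24 uM Alexa 594-labeled) in 100 mM sodium acetate pH 7 with 20 uM heparin, 6 hr at 37 C. ThT 30 uM added, 1 hr ambient; Alexa 594 FP and total fluorescence read at 555/632 nm.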
# TRb-SRC2 inh: qHTS for Inhibitors of the Interaction of Thyroid Hormone Receptor and Steroid Receptor Coregulator 2; TRbeta-SRC2 peptide binding, fluorescence polarization; receptor liganded with 1 µM T3; Potency, µM (titrated, usually from 106 µM), inactives show at the highest dose activity change, negative = inhibition, hits mostly inhibitors; actives 0.065% (n = 280,000);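 further: plate controls were bound peptide for no effect and peptide without receptor for full effect; nearly all actives have a fitted effect of over 50% in size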
# Target sequence (P10828 whole entry, looked up): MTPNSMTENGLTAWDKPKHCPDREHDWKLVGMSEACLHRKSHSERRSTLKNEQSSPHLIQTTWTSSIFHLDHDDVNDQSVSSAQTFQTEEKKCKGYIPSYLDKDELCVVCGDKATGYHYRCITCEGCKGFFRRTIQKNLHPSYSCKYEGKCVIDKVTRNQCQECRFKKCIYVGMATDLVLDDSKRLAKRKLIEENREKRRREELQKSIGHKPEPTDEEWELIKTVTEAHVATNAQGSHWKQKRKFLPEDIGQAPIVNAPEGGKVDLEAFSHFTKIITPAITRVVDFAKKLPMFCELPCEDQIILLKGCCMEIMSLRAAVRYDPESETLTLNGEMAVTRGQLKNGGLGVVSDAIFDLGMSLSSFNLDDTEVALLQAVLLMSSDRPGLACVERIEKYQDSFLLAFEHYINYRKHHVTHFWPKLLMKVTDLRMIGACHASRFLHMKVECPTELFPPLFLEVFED
#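 Human TRb ligand-binding domain (0.6 uM) is mixed with 20 nM Texas Red SRC2 peptide and 1 uM T3; after compound addition and 5 hr at ambient temperature, polarization is measured and normalized to unbound and bound controls.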
# Tau fibril ThT: qHTS for Inhibitors of Tau Fibril Formation, Thioflavin T Binding. Microtubule-associated protein tau (Homo sapiens), P10636. recombinant tau K18 P301L, heparin-induced fibrillization, ThT fluorescence. Potency, µM (titrated, usually from 57.4 µM), for inactives: at the highest dose activity, negative = inhibition, actives largely listed as inhibitors. actives 2.1% (n = 270,000); further: nearly all actives have a fitted effect of over 55% in size
# Target sequence (P10636 561-689 P618L limits assumed): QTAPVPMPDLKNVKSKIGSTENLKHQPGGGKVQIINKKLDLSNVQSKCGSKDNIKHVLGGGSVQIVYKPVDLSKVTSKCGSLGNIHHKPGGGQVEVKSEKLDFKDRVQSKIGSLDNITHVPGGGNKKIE
#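 Fibril formation assay: tau K18 P301L at 15 uM with trace Alexa 594 label, heparin inducer 20 uM, pH 7 sodium acetate buffer, 37 C for 6 hr; endpoint ThT signal.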
# Tau fibril FP: qHTS for Inhibitors of Tau Fibril Formation, Fluorescence Polarization; actives 0.39% (n = 280,000); Potency, µM (doses to about 57.7 µM), without a hit: at the top dose activity, negative = inhibition, hits mostly inhibitors; Microtubule-associated protein tau (Homo sapiens), P10636; K18 P301L tau heparin fibrillization, Alexa594 FP, 6 h; further: nearly all actives have a fitted effect of over 55% in size
#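 Human tau K18 […] P301L fragment, 15 uM unlabeled plus 0.24 uM Alexa 594-labeled tau (final), with compound and 20 uM heparin in 100 mM sodium acetate pH 7; 6 hr at 37 C, then Alexa 594 FP read.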
# Starred values were filed as active, the others as inactive; ? = inconclusive; · = no result shown; ! = not confirmed by another sample; [ ] = another dose, or the depositor's remark. Only some compounds are listed: those with a hit (about 3.1% of all), similar ones and a draw of the others. Unless noted, the call rests on the fitted dose curve; in most records, active means well fitted curve in the direction sought with a large enough effect; inconclusive means small, poorly fitted or top-dose-only effect, or another doubt; inactive means no such curve, though single readings can be large; an effect the other way counts as inactive or inconclusive. Unless noted, on the % scale 0 is the no-effect control and ±100 the full control effect; potency means the concentration at half of the fitted maximal effect.
SMILES,TexasRed fluor,Tau fluor counter,TRb-SRC2 inh,Tau fibril ThT,Tau fibril FP
COc1cccc(OCCSc2nc3ccccc3n2CC(=O)N2CCCCC2)c1,-2%,-8%,2%,-12%,-1%
CN1c2ccccc2N(C)C1(C)c1cccc2ccccc12,8%,-28%,-1%,16µM*,?
CC(C)(C)C1CCc2nc(NC(=O)c3cccc(Cl)c3)sc2C1 (stereo not given),-3%,-11%,3%,-15%,-13%
O=C(Nc1cnn(Cc2ccc(Cl)cc2Cl)c1)c1noc2c1CCc1ccccc1-2,-12%,-29%,-1%,?,-14%
CCOc1ccc2[nH]c(=O)c(CN(Cc3ccco3)Cc3nnnn3Cc3ccccc3)cc2c1,3%,-18%,10%,?,-7%
CCc1ccc2ncc3c(-c4ccc(F)cc4)nn(CC(=O)NCc4ccccc4)c3c2c1,-2%,4%,3%,6%,-6%
Cc1cccc(N=Nc2c(N)n[nH]c2-c2ccc(Cl)cc2)c1,-1%,8.9µM*[quencher],-4%,?,?
CCOC(=O)c1ccc(NC(=O)c2nc[nH]c2C(=O)N[C@@H](CC(C)C)C(=O)OCc2ccccc2)cc1,-2%,-30%,-1%,?,8.9µM*
CC(C)CCOc1ccc(C2N=C(N)Nc3nc4ccccc4n32)cc1 (stereo not given),40µM*[quencher],-10%,-16%,-10%,9%
CCC(C(=O)OCC(=O)Nc1cc(Cl)cc(Cl)c1)c1ccccc1 (stereo not given),0%,?,3%,-6%,32µM*
CCc1ccc2nc(N(CCN(CC)CC)C(=O)c3ccco3)sc2c1,7%,-20%,-1%,5%,-14%
Cc1ccc(C)c(Oc2cc(NC(=O)CCCn3nc(C)c([N+](=O)[O-])c3C)cc([N+](=O)[O-])c2)c1,11%,-2%,11%,-4%,1%
COc1cc(/C=C2\SC(=N)N(c3ccc4c(c3)OCO4)C2=O)cc(OC)c1O,-2%,?,-4%,3.2µM*,-9%
c1cc2c(cc1-c1csc(NNC3=NCCCCC3)n1)OCCO2,0%,?,-1%,25µM*,28µM*
CCc1ccc(OCC(=O)N(Cc2cccs2)c2ccc(Cl)cc2)cc1,2%,-11%,-2%,-13%,7%
COc1cccc(-c2cc(C(F)(F)F)n3ncc(C(=O)OC(C)C)c3n2)c1,?,-17%,-3%,-6%,-9%
C=CCc1cc(OC)c(O)c(C(=O)NCCO)c1,-3%,·,4%,·,·
O=C(O)C(S)[C@@H](S)C(=O)O (stereo not given in full),-13%,-29%,4%,7.9µM*,11µM*
O=[N+]([O-])c1cc(C(F)(F)F)cc([N+](=O)[O-])c1NCCNC(=S)Nc1ccc(Cl)c(Cl)c1,-2%,5.6µM*[quencher],5%,?,?
C/C(=N\N=C(N)N)c1cccc([N+](=O)[O-])c1,-3%,-9%,2%,-4%,-13%
Cc1nn(-c2ccccc2)c2c1C1(C(=O)N3c4c(cccc41)C(C)CC3(C)C)C(C#N)=C(N)O2 (stereo not given),-3%,?,15%,?,?
COc1ccc(NC(=O)c2c(NCc3cccs3)sc3c2CCCCC3)c(OC)c1,3%,?,3%,25µM*,?
CCOC(=O)c1cc(=O)[nH]c2ccccc12,-1%,-6%,-4%,-5%,-1%
O=C(Nc1ccc(N2CCOCC2)cc1)C1CC(=O)N(c2ccccc2)C1 (stereo not given),0%,7%,-3%,4.5µM*,6%[2.34 µM]
CCN1C(=O)[C@H]2[C@H]3[C@H](O)[C@H](O)C/C(=N/OCC(C)C)[C@@H]3CC[C@@H]2C1=O,-2%[11.2 µM],-8%[11.6 µM],-2%[11.2 µM],-7%[11.5 µM],-7%[11.6 µM]
SMILES,TexasRed fluor,Tau fluor counter,TRb-SRC2 inh,Tau fibril ThT,Tau fibril FP
COc1ccc(-n2nc([N+](=O)[O-])c(=NCc3ccco3)n2O)cc1,2%,-29%,-7%,10µM*,1%
Cc1c(NC(=O)/C(C#N)=C/c2ccc(-c3ccc(Cl)c(Cl)c3)o2)c(=O)n(-c2ccccc2)n1C,-5%,-17%,8%,16µM*,8%
Cc1ccc(NC(=O)C(Cc2c[nH]c3ccccc23)NC(=O)OCC(C)C)cc1 (stereo not given),3%,20µM*[quencher],-4%,-14%,2%
CCOc1ccccc1NC(=O)CSc1ccc2nc(-c3ccccc3)cn2n1,0%,-7%,-6%,2%,-9%
COC(=O)c1ccc2c(c1)SC1=C(CCCC1=O)N2,17%,-6%,-24%,13µM*,5%
O=C1CCCC(=O)N1c1ccc(N2CCN(c3ccc([N+](=O)[O-])cc3)CC2)c([N+](=O)[O-])c1,-8%,-20%,8%,4µM*,0%
Cc1nc(NCc2ccccc2)c2nc(-c3ccccc3)n(CCN3CCOCC3)c2n1,2%,-9%,-6%,-14%,6%
Cc1cnc(C(=O)Nc2ccc(C)c(S(=O)(=O)N(C)C)c2)cn1,35µM*[quencher],-4%,-17%[53 µM],-1%,-2%
[O-]/C(=C(\C(=S)Nc1cccc2ccccc12)[n+]1ccccc1)c1ccc2c(c1)OCCO2,-3%,?,?,13µM*,?
Cc1c(/C=N/NC(=O)c2ccccc2O)c2ccccn2c1C(=O)c1ccc(F)cc1,0%,12%,2%,12%,2%
CN(/N=C/c1ccc([N+](=O)[O-])o1)c1ccccc1,-6%,?,-2%,7.1µM*,-11%
Nc1ccc(/C=C/c2ccc3ncccc3c2)cc1,-13%,-29%,-8%,6.3µM*,-6%
Cc1ccc(Cl)c2sc(NC(=O)CS(=O)(=O)c3ccc(Cl)cc3)nc12,0%,?,-7%,1%,11µM*
COc1ccc(-c2cc(C3CCN(C(=O)OC(C)(C)C)CC3)[nH]n2)cc1,-4%,-16%,-1%,-14%,-6%
CCC(C(=O)Nc1ccccc1OC)n1c(C(=O)OC)cc2sc(Cl)cc21 (stereo not given),20µM*[quencher],-30%,-19%,-6%,-16%
CN1/C(=C\C(=S)NC(=O)c2ccc([N+](=O)[O-])cc2)C(C)(C)c2ccccc21,6%,-3%,10%,?,3%
CCc1cccc2cc3c(N)c(C(=O)Nc4ccc(S(=O)(=O)N5CCCC5)cc4)sc3nc12,3%,?,2%,5.6µM*,?
Cc1ccn2c(=O)c(NC(=O)c3cccc([N+](=O)[O-])c3C)c(C)nc2c1,-2%,0%,-2%,1%,5%
